Pf Dd2 growth: blocks in vitro growth of P. falciparum Dd2 | Potency, µM (series often up to 28.9 µM), for the others: at the top dose activity, negative = inhibition, usual class: inhibitors | P. falciparum Dd2 growth, SYBR Green, 72 h | 120,000 compounds, 4.3% hits; active = well fitted inhibition curve with a large enough effect;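 also: plate controls were DMSO vehicle for no effect and reference drug for full effect; nearly all actives have a fitted effect of over 65% in size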
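Infected erythrocytes (Dd2, 0.3% parasitemia, 2.5% hematocrit final) are added to compound in RPMI-1640/Albumax II medium, grown 72 h at 37C in low oxygen, then lysed with saponin/Triton-X containing SYBR Green and read by fluorescence.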
Starred values were filed as active, the others as inactive; i = inactive; [ ] = remark or other dose. This excerpt belongs to a sample that is enriched for hits. Potency is read from the fitted curve at half-maximal effect.

SMILES | Pf Dd2 growth
CC(=O)Nc1ccc(CN2CCn3c(nnc3-c3ccc(Cl)cc3)C2)cc1 | -12.7%
CCOC(=O)c1cc(-c2ccccc2)n(CC(=O)NCc2ccc(C)cc2)c1C | -12.0%
N#Cc1ccccc1CN1CCCC(c2nc(-c3cccnc3)no2)CCNC(=O)CC1 (stereo not drawn) | -5.4%
CCN1CCN(CC(O)COc2cccc(CNCCCc3scnc3C)c2)CC1 (stereo not drawn) | i
CN1CCN(c2nc3c(c(=O)[nH]2)CCN(Cc2ccc4cc[nH]c4c2)CC3)CC1 | i[5.79 µM]
CCc1nc2c(c(-c3ccc(OC)cc3)n1)CN(C(=O)c1ccc(C(F)(F)F)cc1)CC2 | 6.7%
COc1ccc(NC(=O)CN2C(=O)NC(c3ccccc3Cl)C3=C2COC3=O)cc1 (stereo not drawn) | -23.5%
Cc1ccc2c(CC(=O)Nc3cccc(C(F)(F)F)c3)coc2c1 | -20.9%
Cc1cc(-c2ccc(C)c(S(=O)(=O)NC3CCCCC3)c2)on1 | i
O=C1NCc2ccccc2CC12CCCCN2Cc1cccc(F)c1 (stereo not drawn) | -28.6%
COc1ccc(-c2nc(C)nc3c2CCN([S+](=O)([O-])c2cccc(C(F)(F)F)c2)CC3)cc1 | i
N#Cc1ccc(CN2CCCCCCNC(=O)CC2c2ccccc2)cc1 (stereo not drawn) | i
CCN(CCOC)Cc1cn(C)nc1-c1ccc(C2CCCCC2)cc1 | 10µM*
O=C(c1ccc(Cl)cc1)N1CCC2(Cc3ccccc3CNC2=O)C1 (stereo not drawn) | 7.8%
CC(C)c1noc(-c2nc(-c3ccc4c(c3)OCO4)no2)n1 | i
Cc1ccc(C(=O)c2cn(Cc3ccccc3)c3cc4c(cc3c2=O)OCCO4)cc1 | i
O=C1Nc2ccccc2CC12CCCN2CC1CCCCC1 (stereo not drawn) | 7.08µM*
C#CCSc1nc(-c2ccccc2)cc(-c2ccccc2)c1C#N | 5.9%[0.594 µM]
CCOc1ccc(C(=O)c2cn(CC(=O)Nc3cc(OC)ccc3OC)c3cc(OC)c(OC)cc3c2=O)cc1 | i
Cc1ccc(-c2nc3n(n2)C(c2ccccc2C)C=C(c2ccc(Cl)cc2)N3)cc1 (stereo not drawn) | 5.01µM*
COc1ccc(S(=O)(=O)N2CCC(n3cnnc3C3CC3)CC2)cc1 | -10.4%
Cc1cc(Cl)ccc1OCCN1CCN(C(=O)[C@H]2CCC[C@H](O)C2)CC1 | -20.1%
O=C1NC(=NC2CCCCC2)C2(CCCN(CC3CCCCC3)C2)N1c1cc(F)cc(F)c1 (stereo not drawn) | 7.94µM*
COc1ccc(C(=O)N2CC(C(=O)N(C)C)C3(CCOCC3)C2)cc1 (stereo not drawn) | -0.1%
Cc1noc([C@@H]2CNC[C@H]2CO)n1 | i
SMILES | Pf Dd2 growth
COc1ccc(C(=O)N2CCCC(c3nc(-c4cnccn4)no3)CCNC(=O)CC2)cc1F (stereo not drawn) | -27.6%
Cc1ccc(Cl)cc1N1CCN(C(=O)c2cn(CC(C)C)c(=O)c3c2c2ccccc2n3C)CC1 | 3.16µM*
COc1cccc(CC(=O)N2CCC3(CC2)OC(=O)N(Cc2csc(C)n2)C3(C)c2ccccc2)c1 (stereo not drawn) | 3.98µM*
O=C(NCc1ccccc1)N1CCN2C(=O)N(C3CCOCC3)C[C@H]2C1 | 2.7%[44.1 µM]
OCCC1CN(Cc2cnn(-c3ccccc3)c2)CCN1Cc1cccs1 (stereo not drawn) | i
Cn1cnc(S(=O)(=O)N2CC[C@@H]3C(=O)NCCCCCCN(Cc4ccncc4)[C@@H]3C2)c1 | 15.2%
O=C(Cn1cccc1-c1nc(-c2ccccc2)no1)N1CCN(c2ccccc2F)CC1 | 7.94µM*
CC1CCc2c(cc(-c3ccccc3)n2-c2ccc(C(=O)NC(C)C)cc2)C1 (stereo not drawn) | i
O=C(Cc1ccccc1F)N1CCCC(c2nc(C3CCOCC3)no2)C1 (stereo not drawn) | 7.3%
CC(CCc1ccccc1)NC(=O)Cn1ncc2c3ccccc3n(Cc3ccccc3F)c2c1=O (stereo not drawn) | -15.7%
COc1ccc(CNC(=O)C[C@@H]2[C@H](O)CCC3[C@](C)(CO)[C@H](OC(=O)NC4CCCCC4)CC[C@]32C)cc1 (stereo partly drawn) | -14.1%
Cc1ccc(C)c(Cn2c3ccccc3c3cnn(CC(=O)NCC(C)c4ccccc4)c(=O)c32)c1 (stereo not drawn) | 17.5%
CCCCCSc1nnc2c(n1)[nH]c1c(C)cccc12 | 3.98µM*
O=C(c1ccc2nccn2c1)N1CCN(c2cnccn2)CC1 | -7.5%
O=C(c1ccc2c(c1)N(Cc1ccccc1)C(=O)c1ccccc1S2(=O)=O)N1CCCCCC1 | 3.98µM*
Cc1ccc(C2(O)CCN(c3ncccc3C(F)(F)F)CC2)nc1 | -19.1%
CCC(=O)N(C1CCOCC1)C1CCN(Cc2ccc(C)o2)CC1 | 18.3%
CC(=O)N[C@H]1CC[C@]2(C)CC[C@@H](C(C)C(=O)NC3CCCC3)[C@H](O)[C@H]2[C@@H]1C (stereo partly drawn) | 0.9%[44.1 µM]
CN1CCN([C@H]2[C@@H]3OC[C@@H](O3)[C@@H](NC(=O)Nc3ccc(F)cc3)[C@@H]2O)CC1 | -10.3%[44.1 µM]
COc1cccc(-c2nc3cnccn3c2NCCC(=O)Nc2ccc(F)cc2C)c1 | i
Cc1cc(CN2CCC(N3CCOCC3=O)CC2)no1 | 15.0%[44.1 µM]
Cc1cccc(NC(=O)Cn2c(N3CCCCC3)nc(C)c(C)c2=O)c1 | i
Cc1ccc(C2=NC3(CCN(C(=O)c4c[nH]c5ccccc45)CC3)ON2)cc1 | -12.8%
COc1ccc(N2CCN(CCCNC(=O)c3cc(Nc4ccccc4OC)nc4ccccc34)CC2)cc1 | -15.5%
Fc1ccccc1Nc1c2c(nc3ccccc13)CCC2 | -22.1%
SMILES | Pf Dd2 growth
COC[C@@H]1CN(C(=O)c2cc(C3CC3)[nH]n2)C[C@H]1c1nc(C2CC2)no1 | -18.2%
CCCCCC(=O)N[C@H]1C[C@@H](Cc2cc(COC(=O)CCCCC)on2)C1(C)C | -5.7%[44.1 µM]
CN1CC(=O)N(c2ccccc2)Cc2c(NC3CC3)ncnc21 | 2.1%
OCC1(CN2CCCC2)CCN(Cc2ccc3ccccc3c2)CC1 | 6.31µM*
NCC(C1CCCCC1)N1CCCC1 (stereo not drawn) | -9.9%[44.1 µM]
COCc1cc(C[C@@H]2CC[C@H](O)[C@@H](CNC(C)C)O2)no1 | 18.9%[44.1 µM]
O=C(/C=C/c1ccccc1)Nc1nc2n(n1)C(c1ccc(Cl)cc1)C=C(c1ccccc1)N2 (stereo not drawn) | 11.2µM*
COc1ccc2c(c1)c(=O)c(S(=O)(=O)c1ccc(Cl)cc1)cn2Cc1cc(C)ccc1C | 11.2µM*
CCO[C@H]1CN(C(=O)CCSCc2ccc(F)cc2)C[C@@H]1O | -7.9%
O=C(NCc1cccs1)c1ccc2nccn2c1 | 18.1%[44.1 µM]
COc1cccc(OCc2nc3c(n2Cc2ccccc2)C(=O)N(CC2CCOCC2)CCN3)c1 | 11.2µM*
CCOC(=O)C1(Cc2cccc(OC)c2)CCCN(C(=O)COc2ccccc2)C1 (stereo not drawn) | -14.5%
CC(=O)N1CCc2c(sc3c2c(=O)n(-c2ccc(F)cc2)c(=O)n3Cc2cc(C)ccc2C)C1 | -0.8%
O=C1NCN(Cc2ccc(Cl)cc2)C12CCN(Cc1ccc(C(F)(F)F)cc1)CC2 | -11.1%
CC(c1cccs1)N(C)C(=O)c1cccc(Cl)c1 (stereo not drawn) | i
COCc1cc(C)nc2sc(C(=O)Nc3ccccc3O)c(N)c12 | 8.91µM*
O=C(c1ccc2c(c1)N(Cc1ccc(F)cc1)C(=O)c1ccccc1S2(=O)=O)N1CCN(Cc2ccccc2)CC1 | i
CN(C)Cc1nnc(C2CCN(C(=O)Nc3cccc(C#N)c3)CC2)n1C | -7.8%

Bioassay records from PubChem BioAssay.
